Assay outcomes: PubChem BioAssay, Broad Institute
This is one part of a sample in which hits are shown more often than they occur.
Tg IFNy HTS: blocks Toxoplasma gondii growth in the presence of IFN-gamma | 3.8% of 69,000 active | activity change, negative = inhibition, % (test concentration not listed) | Toxoplasma gondii growth in IFN-gamma-treated host cells; stronger effect = lower value; in the data active = activity change below about -70%, passing the limit was not always enough;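 note: host cells are HeLa cells infected with Toxoplasma gondii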
* hit, by the source's call; i = inactive; ! = not confirmed by another sample.

SMILES	Tg IFNy HTS
CCCOc1ccc(-c2noc(-c3c(O)c4ccc(F)cc4n(CC)c3=O)n2)cc1	28
Cc1cccc(N2CCN(C(c3ccccc3)c3nnnn3Cc3ccco3)CC2)c1C (centres undefined)	-13
CC(C)(C)c1ccc(-c2noc(CCOc3ccc(F)cc3)n2)cc1	34
COC[C@H]1CCCN1C(=O)CC(=O)Nc1cc(C)cc(C)c1	0
O=c1ccc2cc3ccoc3cc2o1	8
CCS(=O)(=O)N1C[C@@H](C(=O)NC(C)C)[C@@]2(Cc3ccccc3C(=O)N2)C1	38
COc1ccc(OC)c(-n2c(/C=C/c3ccc4c(c3)OCO4)nc3ccccc3c2=O)c1	19
Cc1oc2ncn3nc(C(C)NC(=O)CCc4ccccc4)nc3c2c1C (centres undefined)	11
CCOc1ccc(CNC(=O)Cn2ncc3c(N4CCCCCC4)ncnc32)cc1OCC	76
CCC(=O)N1CCOC2(COCCN(CC(=O)NC)C2)C1 (centres undefined)	24
CC1CCN(c2ncnc3c2cnn3CC(=O)NCc2ccc(F)cc2)CC1	-95*
CCn1ncc2c1C(COC)CN(CC1CC1)C2 (centres undefined)	10
COCCC(=O)c1cc(-c2cnc(-c3cccnc3)nc2)cn1C	-39
Cn1ncc2c3ccccc3n(CC(=O)N3CCN(c4ncccn4)CC3)c2c1=O	130
C[C@]12OC(C[C@]1(O)CO)n1c3ccccc3c3c4c(c5c6ccccc6n2c5c31)CNC4=O	-82*
Cc1oc(C2CCN(S(=O)(=O)c3ccccc3F)CC2)nc1C(=O)N1CCCC1	30
CCNC(=O)C1CCN(C(=O)CCSCc2ccc(F)cc2)C1 (centres undefined)	-4
CC1CC(NC(=O)c2cc(C(F)(F)F)cc(C(F)(F)F)c2)CC(C)(C)C1 (centres undefined)	-14
COCCN1C(=O)N(C2Cc3ccccc3C2)C(=O)C12CCN(Cc1sccc1C)CC2	16
O=C(O)/C=C/c1ccc(-c2ccc(O)c(C34CC5CC(CC(C5)C3)C4)c2)cc1	-79*
CC(=O)NC12CC3CC(C1)CC(C(=O)NC(C)CCc1ccc(F)cc1)(C3)C2 (centres undefined)	8
COc1ccc([C@H]2CC=CC[C@H](C)Oc3ccccc3C(=O)N(C)[C@@H](C(C)C)C(=O)N2)c(OC)c1 (mixture of isomers)	-11
CCc1ccccc1NC(=O)C(=O)NCCc1sc(-c2ccc(Cl)cc2)nc1C	154
Cc1cc(C(F)F)nn1CC(=O)N1C2CCC1CC(O)(Cn1ccc3ccncc31)C2 (centres undefined)	-23
CCCCC(=O)N1CCC2(CC1)Nc1ccc(Cl)cc1-n1cccc12	-108*
SMILES	Tg IFNy HTS
COc1ccc(-c2nc(CN3CCCC3c3ccccn3)c(C)o2)cc1 (centres undefined)	7
COc1cc(C(=O)n2c(SCc3ccc(C)cc3)nc3ccccc32)cc(OC)c1OC	167
COc1ccc(OC)c(-c2cc(C(N)=O)ccc2C)c1	-76*
Nc1nc2c(s1)CN(C(=O)C1CC3(CCNCC3)CN1)CC2 (centres undefined)	-34
COc1ccc(-c2cc(N)nc(N)n2)cc1	16
Cc1ccccc1NC(=O)CC(=O)N(C)Cc1n[nH]c2c1CCCC2	-46
CC(C)CC(=O)Nc1ccc2c(c1)CCC(=O)N2CC(C)C	-15
CCCc1nnc(SCC(=O)NC2CCCC2)n1Cc1ccco1	7
CC(C)c1ccc(S(=O)(=O)N2CCc3nc(-c4ccccc4)sc3C2)cc1	-98*
c1ccc(CC2CCN(Cc3cc4n(n3)CCCNC4)C2)cc1 (centres undefined)	-1
CCN1c2cc(C)ccc2-n2cccc2C12CCN(C(=O)Nc1ccc(Br)cc1)CC2	148
Cc1nc(-c2cn(C(C)C)c3ncccc23)sc1C(=O)N1CCC2(CC1)OCCO2	-67
COc1ccc(CCNC(=O)Cc2ccccc2)cc1OC	-48
Cc1nc(C)c(CC(=O)Nc2ncc(Cc3ccc(F)cc3)s2)s1	-80*
c1cc(-c2ccc3[nH]ncc3c2)n2nccc2c1	-1
CN(C)[C@H]1CCO[C@]2(CCN(C(=O)Cc3ccc(F)cc3)C2)C1	0
C[C@@H]1CCCCO[C@@H](CN(C)S(=O)(=O)c2ccc(Cl)cc2)[C@H](C)CN([C@@H](C)CO)C(=O)c2cc(NC(=O)Nc3ccc(C(F)(F)F)cc3)ccc2O1	-40
COc1cccc(NC(=O)Nc2ccc(-c3nc(-c4ccc(C)cc4C)co3)cc2)c1	2
Cc1nc2c(n1C)CN(C(=O)c1ccc(Cl)s1)CC2	24
C=CCOCC1c2c(ncn2C)CCN1C(=O)c1cnc(C)cn1 (centres undefined)	-62
Cc1nc(NC(=O)CCC(=O)N2CCC(c3ccccc3)C2)sc1C (centres undefined)	12
COc1cccc(-n2c(=O)c(C(=O)Nc3ccc(C)cc3F)c(O)c3cccnc32)c1	13
COc1cccc(-c2ccc(C3[C@@H]4CN(C(=O)Nc5ccccc5F)C[C@H]3N4)cc2)c1 (some centres undefined)	-74*!
O=S(=O)(c1cccc(F)c1)N1CCn2nnc(COCC3CC3)c2C1	-40
COc1c[nH]c(CN2CCCC2c2nc3ccc(F)cc3[nH]2)cc1=O (centres undefined)	13
SMILES	Tg IFNy HTS
CN(C)C(=O)c1cnc2n1CCN(Cc1ccc3c(c1)OCO3)C2	3
Cc1cc(-c2cnc(C(C)C)nc2-c2ccc(CNC(=O)CCc3ccccc3)cc2)on1	76
CC(C)C[C@H](NC(=O)[C@H](Cc1ccccc1)NC(=O)c1cnccn1)B(O)O	-81*
CCOc1cccc(C2c3[nH]c4ccccc4c3CCN2C(=O)Cc2cccs2)c1 (centres undefined)	i
CC(=O)Nc1ccc(C(=O)N(C2CC2)C2(C(=O)NCc3ccccc3)CCN(C(C)=O)CC2)cc1	-3
Cc1oc(-c2ccc(NC(=O)c3cccc(C#N)c3)cc2)nc1Cn1cccn1	21
O=C1CCC2(CCCO2)CCN1Cc1cncn1C1CC1 (centres undefined)	42
Cc1cc(C)n(-c2cccc(-c3ccc(S(N)(=O)=O)cc3F)c2)n1	-7
Cc1nc(-c2ccccc2)sc1CCNC(=O)c1ccc(Cl)cc1	i
COc1ccc(CNC(=O)Cn2ncc3c(N4CCCCC4)ncnc32)cc1	-102*
CN(C)c1cc(Nc2ccccc2)c2c(=O)n(C)c(=O)n(C)c2n1	-84*
CCCN1C(=O)CCc2cc(NC(=O)Cc3ccc(Cl)cc3)ccc21	-9
Cc1c(C(=O)N2CCCCC2)oc2ccc3c(c12)C(O)CC1(CCCCC1)O3 (centres undefined)	-112*
Cc1nc(CN2CCC(N(C)Cc3ccccc3)CC2C(=O)O)cs1 (centres undefined)	-10
CCOC(=O)N1CCC(NC(=O)C2CC(=O)N(CC(C)C)C2)CC1 (centres undefined)	3
COc1ccc(CNC(=O)N2CCC(c3nc(C(=O)N4CCOCC4)c(C)o3)CC2)cc1	-32
O=C(c1ccc(Nc2nccc(-c3cc4ccccc4s3)n2)cc1)N1CCC(N2CCCC2)CC1	-71*
COc1cc(NC(=O)Nc2ccnn2C)cc(OC)c1	-8
O=C(Nc1cccc(F)c1)c1nc(Nc2ccccc2)c2ccccc2n1	66
CN(C)CCOc1ccc(-c2nc(-c3ccc4c(c3)CC/C4=N\O)c(-c3ccncc3)[nH]2)cc1	-79*
O=C(NC(=S)Nc1ccc(S(=O)(=O)N2CCOCC2)cc1)c1cccs1	7
Cc1c(CN2CCCC2c2ccccn2)[nH]c2ccc(F)cc12 (centres undefined)	1
Cc1cc(C)n(Cc2nc(-c3ccc(NC(=O)c4ccc(C)s4)cc3)oc2C)n1	59
